In the supplement of paper PMC12645437, “Orthogonal IMiD-Degron Pairs Induce Selective Protein Degradation in Cells” (ACS Chemical Biology, 2025):
The full ranking holds about 8,300 sequences; the median of “log2 fold change of degron read counts, EGFP-low vs EGFP+ sorted cells (limma voom), compound-induced degradation” is about -1.1, and the highest 2% start at about 3.2. Shown is part of a subset that was picked to be rich in the highest values.

B1: 46F_47C_49P_50Q_52G_53A_54H_55F_67L_, Q9UKT9 (peptide)
chain: FCCPQCGAHFTQKGNLLRHIKL
B2: 46F_47K_49N_50Q_52G_53H_54P_55F_67L_, Q9UKT9 (peptide)
chain: FKCNQCGHPFTQKGNLLRHIKL
B3: 46L_47K_49E_50I_52G_53F_54T_55C_67L_, Q9UKT9 (peptide)
chain: LKCEICGFTCTQKGNLLRHIKL
B4: 46L_47L_49E_50I_52G_53F_54T_55C_67L_, Q9UKT9 (peptide)
chain: LLCEICGFTCTQKGNLLRHIKL
B5: 46L_47Q_49E_50I_52G_53F_54T_55C_67L_, Q9UKT9 (peptide)
chain: LQCEICGFTCTQKGNLLRHIKL
B6: 46L_47G_49E_50I_52G_53F_54T_55C_67L_, Q9UKT9 (peptide)
chain: LGCEICGFTCTQKGNLLRHIKL
B7: 46L_47D_49E_50I_52G_53F_54T_55C_67L_, Q9UKT9 (peptide)
chain: LDCEICGFTCTQKGNLLRHIKL
B8: 46L_47T_49E_50I_52G_53F_54T_55C_67L_, Q9UKT9 (peptide)
chain: LTCEICGFTCTQKGNLLRHIKL
B9: 46L_47V_49E_50I_52G_53F_54T_55C_67L_, Q9UKT9 (peptide)
chain: LVCEICGFTCTQKGNLLRHIKL
B10: 46L_47A_49E_50I_52G_53F_54T_55C_67L_, Q9UKT9 (peptide)
chain: LACEICGFTCTQKGNLLRHIKL
B11: 46L_47M_49E_50I_52G_53F_54T_55C_67L_, Q9UKT9 (peptide)
chain: LMCEICGFTCTQKGNLLRHIKL
B12: 46L_47S_49E_50I_52G_53F_54T_55C_67L_, Q9UKT9 (peptide)
chain: LSCEICGFTCTQKGNLLRHIKL
B13: 46L_47W_49E_50I_52G_53F_54T_55C_67L_, Q9UKT9 (peptide)
chain: LWCEICGFTCTQKGNLLRHIKL
B14: 46L_47C_49E_50I_52G_53F_54T_55C_67L_, Q9UKT9 (peptide)
chain: LCCEICGFTCTQKGNLLRHIKL
B15: 46L_47Y_49E_50I_52G_53F_54T_55C_67L_, Q9UKT9 (peptide)
chain: LYCEICGFTCTQKGNLLRHIKL
B16: 46F_47E_49P_50I_52G_53R_54S_55F_67L_, Q9UKT9 (peptide)
chain: FECPICGRSFTQKGNLLRHIKL
B17: 46F_47F_49S_50V_52G_53H_54N_55F_67L_, Q9UKT9 (peptide)
chain: FFCSVCGHNFTQKGNLLRHIKL
B18: 46F_47C_49N_50Q_52G_53R_54R_55F_67L_, Q9UKT9 (peptide)
chain: FCCNQCGRRFTQKGNLLRHIKL

Target: T1, CRBN, Q96SW2
T1 chain: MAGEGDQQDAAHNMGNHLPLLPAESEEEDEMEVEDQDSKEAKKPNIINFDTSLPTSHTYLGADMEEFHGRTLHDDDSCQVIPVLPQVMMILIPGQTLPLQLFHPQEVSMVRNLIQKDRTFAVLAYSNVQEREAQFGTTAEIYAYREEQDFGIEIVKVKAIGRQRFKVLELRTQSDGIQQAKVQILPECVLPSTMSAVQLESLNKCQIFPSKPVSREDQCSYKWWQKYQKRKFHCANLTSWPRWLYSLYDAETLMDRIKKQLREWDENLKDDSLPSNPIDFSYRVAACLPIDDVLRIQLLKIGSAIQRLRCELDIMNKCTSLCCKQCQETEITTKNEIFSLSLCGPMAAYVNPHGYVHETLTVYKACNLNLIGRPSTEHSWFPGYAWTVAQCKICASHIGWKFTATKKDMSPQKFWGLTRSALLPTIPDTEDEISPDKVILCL
Experiment: log2 fold change of degron read counts, EGFP-low vs EGFP+ sorted cells (limma voom), compound-induced degradation; higher = more compound-induced degradation of the degron-EGFP fusion; degrons are variants of IKZF1/3 zinc finger 2; compound dose not given here
Settings: Jurkat, 18 h

[1] = compound: compound 19 (5-tert-butyl-thalidomide)
[2] = compound: compound 22 (5-morpholino-thalidomide)
[3] = compound: compound 33 (diphenyl IMiD analogue)
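Further: pooled lentiviral library of zinc finger degron-EGFP fusions in mCherry-positive Jurkat cells, FACS-sorted after compound exposure, with degron abundance counted by next-generation sequencing.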

Sequence	log2 fold change of degron read counts [1]	log2 fold change of degron read counts [2]	log2 fold change of degron read counts [3]	log2 fold change of degron read counts (compound: thalidomide)
B1	-1.46	-2.19	-0.412	-1.42
B2	-2.61	-2.63	-2.72	-2.3
B3	-1	-2.29	-1.73	0.124
B4	0.0109	-0.207	1.27	2.65
B5	1.59	2.54	2.34	3.65
B6	2.28	2.37	0.519	0.415
B7	0.0603	-0.828	-0.732	0.278
B8	1.29	2.89	2.18	3.14
B9	1.83	2.47	2.5	3.21
B10	3.48	3.3	1.55	1.36
B11	0.136	1.5	3.07	2.97
B12	3.05	2.87	1.94	1.96
B13	3.55	3.79	3.08	1.83
B14	2.49	2.78	2.65	2.98
B15	3.57	3.51	3.19	2.25
B16	-1.57	-1.84	0.414	1.14
B17	-2.16	-2.66	-2.79	-2.23
B18	-2.5	-2.28	-2.09	-1.82
